Test results from publication PMC4336329 (PLoS ONE, 2015).
The whole screen tested about 310,000 compounds, of which about 14,000 (4.5%) showed an effect of 50% or more. Effects have a minus sign here. Many of the other results were omitted from the sample, so strong results are more common in it than they were.

molecular target: human ether-à-go-go-related gene (hERG) potassium channel (human, UniProt Q12809); experiment: primary screen, population patch clamp on CHO cells stably expressing hERG; higher = less effect of the substance
Sequence (Q12809 whole entry, looked up): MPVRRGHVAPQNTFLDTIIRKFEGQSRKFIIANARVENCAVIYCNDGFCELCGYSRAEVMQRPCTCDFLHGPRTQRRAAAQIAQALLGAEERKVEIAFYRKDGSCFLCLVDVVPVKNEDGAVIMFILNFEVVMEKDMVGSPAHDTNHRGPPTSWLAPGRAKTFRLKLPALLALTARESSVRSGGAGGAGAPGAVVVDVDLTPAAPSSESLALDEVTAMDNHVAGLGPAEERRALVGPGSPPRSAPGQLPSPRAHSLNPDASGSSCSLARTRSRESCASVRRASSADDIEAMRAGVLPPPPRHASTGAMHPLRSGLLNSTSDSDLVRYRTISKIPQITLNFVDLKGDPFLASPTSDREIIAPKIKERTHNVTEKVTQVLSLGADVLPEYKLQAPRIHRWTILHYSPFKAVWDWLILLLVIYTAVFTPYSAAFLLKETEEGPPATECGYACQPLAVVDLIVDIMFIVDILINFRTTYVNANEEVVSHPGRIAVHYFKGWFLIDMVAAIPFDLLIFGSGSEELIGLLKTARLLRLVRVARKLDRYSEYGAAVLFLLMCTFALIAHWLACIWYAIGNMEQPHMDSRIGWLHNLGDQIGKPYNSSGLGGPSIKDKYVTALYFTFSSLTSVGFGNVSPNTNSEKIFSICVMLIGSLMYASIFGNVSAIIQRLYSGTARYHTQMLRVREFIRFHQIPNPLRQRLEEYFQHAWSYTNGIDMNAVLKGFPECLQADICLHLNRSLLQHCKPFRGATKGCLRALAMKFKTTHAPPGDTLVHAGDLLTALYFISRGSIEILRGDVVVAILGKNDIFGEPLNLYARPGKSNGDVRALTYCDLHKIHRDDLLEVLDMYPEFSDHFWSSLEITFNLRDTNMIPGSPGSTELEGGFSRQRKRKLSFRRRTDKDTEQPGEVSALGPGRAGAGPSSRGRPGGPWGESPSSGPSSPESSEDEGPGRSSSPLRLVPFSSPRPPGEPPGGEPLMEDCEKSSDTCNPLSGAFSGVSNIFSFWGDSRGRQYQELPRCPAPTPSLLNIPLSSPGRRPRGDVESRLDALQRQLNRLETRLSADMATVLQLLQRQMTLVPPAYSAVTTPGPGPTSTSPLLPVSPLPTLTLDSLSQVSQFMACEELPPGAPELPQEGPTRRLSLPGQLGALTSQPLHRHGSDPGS
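Note: peak tail current of the secondary pulse compared with the same well before compound.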

Row | SMILES | hERG current change (%, negative = inhibition) at 10uM [%]
1 | CC(C)c1nc(SCC(=O)N2CCCC2)c2c(=O)n(C)c(=O)n(C)c2n1 | -21.8
2 | COc1ccc(OC)c(-c2csc(NC(=O)CN3C(=O)C4CCCCC4C3=O)n2)c1 (stereo not shown) | -0.554
3 | COc1ccccc1C(=O)NCC(=O)N1CC=C(c2ccccc2)CC1 | 6.76
4 | CC(C)(O)C#Cc1ccc(CN2CCN(Cc3ccccc3)C(CCO)C2)cc1 (stereo not shown) | 12
5 | Cn1c(=O)c2nc(-c3ccccc3)oc2c2ccccc21 | -1.46
6 | COc1ccc(C(=O)NCC(=O)OCC(=O)c2ccc3c(c2)NC(=O)CO3)cc1 | -65.1
7 | Cc1ccc(OC(C)c2nnc(N)s2)cc1Cl (stereo not shown) | -2.12
8 | O=C(c1ccc(Br)o1)N1CCN(CCOc2ccccc2)CC1 | -54.1
9 | COc1ccc(NC(C)=O)cc1NC(=O)CN1CCN(c2ccccn2)CC1 | 10.3
10 | COc1ccccc1C(=O)Nc1ccccc1N1CCOCC1 | -6.98
11 | Cc1cc(C)n(-c2ccc(C(=O)N3CCC(CO)(Cc4ccccc4)CC3)cc2)n1 | 9.21
12 | N/C(Cc1ccccc1Sc1ccccc1)=N\O.O=C(O)/C=C\C(=O)O | -22.2
13 | Cc1cc(Cl)c(S(=O)(=O)N/N=C/c2ccc3c(c2)OCO3)c(Cl)c1 | 2.77
14 | CCOC(=O)c1cccc(Nc2ncnc3ccc(C)cc23)c1 | -59.3
15 | Cc1ccc(Cl)cc1NC(=O)CN1CCN(C(=O)C2CCCO2)CC1 (stereo not shown) | -29.8
16 | COc1cccc(O)c1CN1CCCC(C(=O)c2ccccc2SC)C1 (stereo not shown) | -44.1
17 | CC(C)(C)NC(=O)CSC(=Nc1ccc(F)cc1)NC#N | -72.3
18 | O=C(CSc1nc2ccccc2n1Cc1ccccc1)N/N=C/c1ccccc1C(=O)O | -0.979
19 | COc1ccc(N2CCN(c3ccc4nnc(CCC(=O)Nc5ccc(C)cc5)n4n3)CC2)cc1 | -70.1
20 | O=C(NCC1CCCO1)c1ccc(NC(=O)c2cccc([N+](=O)[O-])c2)cc1 (stereo not shown) | 3.68
21 | Cc1cc(C)nc(NC2=NCCN2C(=O)NC2CCCCC2)n1 | -17.7
22 | Cc1ccccc1N1CCN(Cc2nc(Cc3ccccc3F)no2)CC1 | -3.53
23 | O=C(NCCN1CCN(Cc2ccccc2)CC1)Nc1cc(Cl)cc(Cl)c1 | -75.2

Row | SMILES | hERG current change (%, negative = inhibition) at 10uM [%]
24 | COc1cccc(CN2CC(C(=O)N3CCCCCCC3)CCC2=O)c1 (stereo not shown) | -2.24
25 | O=c1oc2ccc(Cl)cc2cc1-c1ccccc1 | 22.4
26 | CC1CCCCN1CC(O)COCCC12CC3CC(CC(C3)C1)C2.Cl (stereo not shown) | -63.6
27 | COc1ccc(CCN(C)Cc2ccc(OCc3ccccc3)c(OC)c2)cc1OC | -74.3
28 | Cl.Cn1nnnc1SCCNCc1ccccc1OCc1ccc(F)cc1 | -29.6
29 | COc1cc(C(=O)NCCCn2ccnc2)cc(OC)c1OC.Cl | 20.6
30 | N=c1n(Cc2ccccc2)c2ccccc2n1Cc1ccccc1 | -62.1
31 | CSC1=C(C#N)C(c2ccccc2Cl)C2=C(N1)c1ccccc1C2=O (stereo not shown) | 6.44
32 | Cn1c(N2CCN(c3ccccn3)CC2)nc2c1c(=O)n(Cc1ccc(Cl)cc1)c(=O)n2C | -18
33 | COc1ccc(CC(=O)NC(C)C2COc3ccccc3O2)cc1OC (stereo not shown) | -0.81
34 | CN(C)CCCNc1ncnc2sc(-c3ccccc3)cc12.O=C(O)C(=O)O | -60.2
35 | Cc1ccc(COCCN2CCN(S(=O)(=O)c3ccc(C)cc3)CCC2=O)cc1 | 6.17
36 | O=C(NNC(=O)C1CCN(Cc2ccccc2)CC1)c1cccc(Cl)c1 | -14
37 | O=C(NCc1ccc2c(c1)OCO2)c1ccc(CS(=O)Cc2cccc(Cl)c2)o1 (stereo not shown) | -23.6
38 | Cc1ccc(Cn2nnc3c(=O)[nH]c(C4CCCN(S(=O)(=O)c5ccccc5F)C4)nc32)cc1 (stereo not shown) | 12.2
39 | COc1cc(Cl)cc(CN2CCC(CCC(=O)NC3CC3)CC2)c1OC | -20.8
40 | COc1ccccc1-n1nnnc1SCC(=O)NCC1(N2CCOCC2)CCCCC1 | -39.8
41 | Cc1cccc2sc(N(CCCN(C)C)C(=O)c3sc4ccccc4c3Cl)nc12.Cl | -13.5
42 | COc1cccc(C2=NOC(C(=O)NCc3cccnc3)C2)c1 (stereo not shown) | 35.6
43 | COc1ccc(OC)c(NC(=O)C2CCN(C(=O)c3cccs3)CC2)c1 | 15.7
44 | O=C(Nc1ccccc1N1CCCCC1)c1cccc(Cl)c1 | 13.5
45 | COC(=O)C(=NNc1c(C)n(C)n(-c2ccccc2)c1=O)C(=O)OC | 9.93
46 | CN(C)c1nc(NCc2ccccc2)nc(N/N=C/c2ccc(Br)cc2)n1 | 13.3

Row | SMILES | hERG current change (%, negative = inhibition) at 10uM [%]
47 | CN1CCC(OC(=O)c2ccccc2Cl)CC1.Cl | 0.522
48 | CCOc1ccccc1C1CC(=O)NC(SCC(=O)Nc2nccs2)=C1C#N (stereo not shown) | -0.586
49 | COc1ccc2c(C)c(CCC(=O)NCCCN3CCCC3=O)c(=O)oc2c1C | 1.56
50 | CCN1CCN(Cc2cc(Br)cc(Br)c2O)CC1 | -50.6
51 | Cc1ccc(Cn2c(=O)c3c(nc4n3CCN4Cc3ccco3)n(C)c2=O)cc1 | -17.9
52 | COCCN1C(=O)N[C@@H](c2ccccc2)[C@@H](C(=O)OC)[C@H]1C | 2.28
53 | CNC(C)C(=O)NC(C(=O)N1CCCC1C(=O)NNc1ccccc1)C(C)C.O=CO (stereo not shown) | 5.01
54 | CCN1C(=O)NC(=O)/C(=C/c2cc(C)n(-c3sc(C)c(C)c3C#N)c2C)C1=O | -4.66
55 | Cc1cccc(C)c1OCCN1CCOCC1.O=C(O)C(=O)O | -0.56
56 | COc1ccc(/C=C/C(=O)N2CCN(C)CC2)cc1OC | 6.7
57 | Cc1cc(C)nc(SC2CCOC2=O)n1 (stereo not shown) | 0.669
58 | COc1ccc(CCn2c(=N)c(C(=O)NCCN3CCOCC3)cc3c(=O)n4cccc(C)c4nc32)cc1OC | -97.8
59 | Cc1ccc(N2CCN(/N=C/C(Cl)=C/c3ccccc3)CC2)cc1 | -5.13
60 | CC(C)(C)c1ccc(-c2nc(C#N)c(N3CCC(C(N)=O)CC3)o2)cc1 | -63.3
61 | O=C(O)c1cccc(N2C(=O)c3ccc(Oc4ccc(Cl)cc4)cc3C2=O)c1 | 12.8
62 | O=C(Nc1ccc(S(=O)(=O)NCC2CCCO2)cc1)C1CC(=O)N(c2ccccc2)C1 (stereo not shown) | 3.16
63 | N/C(=N\OC(=O)c1ccccc1)c1ccccn1 | 12.9
64 | Cc1ccc(N2CC(C(=O)N3CCN(C(=O)c4ccco4)CC3)CC2=O)cc1 (stereo not shown) | -71.7
65 | CC(C)(C)C(=O)NC(=S)Nc1ccccc1C(=O)NC1CCCCC1 | -18
66 | CCN(C(=O)CSc1nc2ccc([N+](=O)[O-])cc2s1)C1CCS(=O)(=O)C1 (stereo not shown) | -61.8
67 | Cl.O=C1c2ccccc2C(=O)N1CC#CCN1CCN(C2CCCCC2)CC1 | -40.8
68 | Cl.OC(COc1ccc2c(c1)OCO2)CN1CCc2ccccc2C1 (stereo not shown) | -28.5
69 | CC(C)CNS(=O)(=O)c1ccc(CCC(=O)N2CCN(c3ccccc3)CC2)cc1 | -91.3

Row | SMILES | hERG current change (%, negative = inhibition) at 10uM [%]
70 | Cc1ccc(-c2nc(N)sc2CC(=O)OCC(=O)N2C(C)CCCC2C)cc1 (stereo not shown) | -7.22
71 | O=C(CCCN1C(=O)NC2(CCCC2)C1=O)N1CCN(S(=O)(=O)c2ccccc2)CC1 | 0.403
72 | Cc1cccc(NC(=S)N(CCCN(C)C)Cc2cc3cc4c(cc3[nH]c2=O)OCO4)c1 | -52.7
73 | CCOC(=O)C1=C(O)C(=O)N(c2ccccc2)C1c1cccc([N+](=O)[O-])c1 (stereo not shown) | -26.7
74 | CS(=O)(=O)c1cccc(NC(=O)C2CCCN2S(=O)(=O)c2ccc(F)cc2)c1 (stereo not shown) | 7.77
75 | CCOc1ccccc1CNC(=O)C1CCC(=O)N1C(C)C (stereo not shown) | 1.56
76 | CCOc1ccc(OCC(=O)NCCc2nc3ccccc3[nH]2)cc1 | -34.6
77 | Cc1ccc(C(=O)N/C(=C\c2ccccc2)C(=O)NCc2ccncc2)cc1 | -71.2
78 | CN1CCN(Cc2nc3ccccc3c(=O)n2CC#N)CC1 | -2.87
79 | CS(=O)(=O)c1ccc2nc(NC(=O)c3cc(-c4ccccc4)nn3-c3ccccc3)sc2c1 | 8.38
80 | O=C(Nc1ccc2c(c1)CCC2)C1CCN(c2ncccn2)CC1 | 20.6
81 | Cc1ccccc1CC(=O)N(CCN(C)C)CC1CCCN(Cc2ccccc2F)C1 (stereo not shown) | 1.19
82 | CCN(CC)CCNC(=O)C(C)c1nn(CC)c(=O)c2ccccc12.Cl (stereo not shown) | 7.49
83 | O=C(CN(C(=O)c1csnn1)c1ccc(F)c(Cl)c1)NCc1ccc(F)cc1 | 7.3
84 | Cc1ccc(NC(=O)Cn2c(=O)n(Cc3ccco3)c(=N)c3c4c(sc32)COC(C)(C)C4)cc1 | -7.76
85 | CCN(CC)CCN1C(=O)Cn2c(C)c(C)c3cccc1c32.O=C(O)C(O)C(O)C(=O)O | -65.1
86 | Cc1cc(NS(=O)(=O)c2cccs2)no1 | -3.03
87 | Cc1ccc(Cn2c(=O)c3ccccc3n3c(CCC(=O)NCCN4CCOCC4)nnc23)cc1 | -19.5
88 | O=C(CSc1nnc(C2CC2)n1CC1CCCO1)Nc1cccc(Cl)c1 (stereo not shown) | -56.1
89 | CC(=O)Nc1ccc(NC(=O)CSc2nnc(-c3cccs3)n2C)cc1 | -7.69
90 | COc1cc2nc(N(CCCN(C)C)C(=O)c3ccc(C(=O)c4ccccc4)cc3)sc2cc1OC.Cl | -70.4
91 | Cc1ncc(CN2CCCC(C(=O)Nc3ccc(-n4ccnc4C)cc3)C2)cn1 (stereo not shown) | 12.8
